In all, about 13,000 compounds went through this assay and about 3,200 (25%) showed an effect of 50% or more. This is one part of the list.
The molecules below were run on P. falciparum stage V gametocytes. Settings: 48 h, 5 µM; inhibitor.
Design: BacTiter-Glo ATP luminescence viability of purified stage V gametocytes in 384-well plates, per cent inhibition versus DMSO

SMILES	% Inhibition
COc1cc(NC(=O)c2sc(-c3ccc(Cl)cc3)cc2NC(=O)CN2CC[C@@H](O)C2)ccc1OCCN1CCCC1 [TCMDC-135380]	114.3%
O=C(Nc1cccc(C(F)(F)F)c1)c1cccc(S(=O)(=O)NCC2CCN(CC3CCCCC3)CC2)c1 [TCMDC-133684]	-26.22%
O=C(NC1CCN(Cc2ccccc2)CC1)c1ccc(-c2nc3cc(F)c(F)cc3[nH]2)s1 [TCMDC-140452]	7.821%
CCNc1cc(C(=O)N[C@@H](Cc2ccccc2)[C@H](O)CNC(C)(C)CSCC(C)C)cc(N2CCCC2=O)c1 [TCMDC-134311]	69.93%
CCn1ccc2c(N3CCCCS3(=O)=O)cc(C(=O)N[C@@H](Cc3ccccc3)[C@H](O)CNC3CCCCC3)cc21 [TCMDC-135314]	53.3%
Cn1cncc1CNCc1ccc(-c2cccc(-c3nc4ccccc4[nH]3)c2)cc1.O=C(O)C(F)(F)F [TCMDC-132569]	52.47%
O=C(/C=C/c1ccc2ccccc2c1)NCC1(c2ccc(-c3ccccc3)cc2)CCOCC1 [TCMDC-134257]	16.18%
CN(C)Cc1cccc(-c2ccc(NC(=O)c3ccc4c(=O)n(Cc5cnn(C)c5)cnc4c3)cc2)c1 [TCMDC-132370]	-68.25%
O=C(Nc1ccc(Br)cc1)N(CCN1CCOCC1)CC(O)COc1ccc(Cl)c(F)c1 (stereo not shown) [TCMDC-141493]	-10.57%
CN(C)CCNCc1cccc(-c2ccc3c(Nc4ccc(Oc5ccccn5)cc4)ccnc3c2)c1 [TCMDC-138493]	98.43%
COCCCNc1sc(S(=O)(=O)c2ccccc2)nc1S(=O)(=O)c1ccc(C)cc1 [TCMDC-125275]	-13.04%
Cc1cc(N[C@@H](CC(C)C)C(=O)Nc2ccccc2)nc(NCC2CCCCC2)n1 [TCMDC-134921]	-51.59%
CC(C)c1ccc(NC(=O)N2CCc3ccc(OCCN(C(C)C)C(C)C)cc32)c(Br)c1 [TCMDC-140252]	63.96%
CN1CCC(N(Cc2ccc(-c3ccc(Cl)cc3)cc2)C(=O)Cn2c(CCc3cccc(F)c3F)cc(=O)c3ccccc32)CC1 [TCMDC-141357]	111.3%
O=C(Nc1ccc(F)c(C(F)(F)F)c1)NC1CCN(CCCCCNC(=O)C2CC2c2ccc(Cl)c(Cl)c2)CC1 (stereo not drawn) [TCMDC-136259]	97.75%
CC1(CCN2CCC(c3c[nH]c4cnccc34)CC2)CCCc2c(Br)cccc2C1=O (stereo not drawn) [TCMDC-141171]	95.16%
CC(Sc1n[nH]c(-c2ccccc2Br)n1)C(=O)Nc1ccc(F)cc1 (stereo not drawn) [TCMDC-125115]	-62.46%
CCC(C)CN1CCC(N(C)c2cc(NC(=O)c3ccc(F)cc3)ccn2)CC1 (stereo not drawn) [TCMDC-134951]	19.56%
O=C1Nc2cccc3c2C1(CCCCN1CCC(c2c[nH]c4cc(C(F)(F)F)ccc24)CC1)CCC3 (stereo not drawn) [TCMDC-140465]	121.5%
CC[C@H]1CN2CC[C@H]1C[C@H]2[C@H](O)c1cc(N2CCCC2)nc2ccc(OC)cc12 [TCMDC-141217]	-33.27%
O=C(NCCCN1CCC(Cc2ccccc2)CC1)c1cc2c(Cl)nc3ccccc3c2s1 [TCMDC-125440]	-22.49%
Cn1cnc(CCNC(=O)c2ccc(-c3cccc(-c4nc5cc(C(F)(F)F)ccc5[nH]4)c3)cc2)c1 [TCMDC-132493]	1.105%
CN1CC=C(c2c[nH]c3ccc(Sc4ccccc4)cc23)CC1 [TCMDC-138969]	5.413%
Cc1cc(NCCC(=O)Nc2ccccc2)nc(NCc2ccccc2C)n1 [TCMDC-134901]	2.536%

SMILES	% Inhibition
O=C(CCc1c[nH]cn1)Nc1cccc(-c2ccc(-c3nc4ccccc4[nH]3)s2)c1 [TCMDC-132152]	-14.42%
NC(=O)CN1CC=C(c2c[nH]c3ccc(Br)cc23)CC1 [TCMDC-131969]	-24.55%
CC1CN(c2cc(=O)n(Cc3ccc(NC(=O)Nc4ccc(-c5ccccc5)cc4)cc3)cn2)CC(C)N1 (stereo not drawn) [TCMDC-133372]	24.66%
CN1CCN(CCCN(Cc2csc(-c3ccc(CNCc4ccccc4)cc3)n2)S(=O)(=O)c2ccccc2Cl)CC1 [TCMDC-141603]	99.67%
Fc1cccc(COc2ccc(Nc3ncnc4sc(C#C[C@H]5CC[C@H](CN6CCOCC6)N5)cc34)cc2Cl)c1 [TCMDC-135417]	-15.95%
O=C(NC1CCC(CN2CCC(c3c[nH]c4ccccc34)CC2)CC1)c1cc2cccc([N+](=O)[O-])c2[nH]1 (stereo not shown) [TCMDC-139879]	95.83%
Cc1cccc2nc(-c3ccc(-c4ccc(NC(=O)Nc5ccc(Cl)c(Cl)c5)cc4)s3)[nH]c12 [TCMDC-133273]	-52.78%
CC1SC(=S)NC1C(=O)O (stereo not shown) [TCMDC-131380]	9.711%
Nc1cccc(CNCc2ccc(-c3cccc(-c4nc5ccc(F)cc5[nH]4)c3)cc2)c1 [TCMDC-132937]	-46.54%
Cc1cccc2[nH]c(-c3ccc(-c4cccc(NC(=O)c5cnccc5C(F)(F)F)c4)cc3)nc12 [TCMDC-137117]	-14.87%
O=C(O)C(F)(F)F.c1ccc2[nH]c(-c3ccc(-c4ccc(CNCC5CCCO5)cc4)s3)nc2c1 (stereo not shown) [TCMDC-133106]	-3.113%
CC(C)Sc1nc2c(c(=O)n1CCc1ccccc1)C1(CCCC1)Cc1ccccc1-2 [TCMDC-123891]	-12.92%
O=C(CC(=O)C(F)(F)F)c1ccc2c(c1)OCO2 [TCMDC-125824]	-11.59%
O=C(/C=C/c1ccc(Cl)c(Cl)c1)NC1CCC(CN2CCC(c3nc4ccccc4s3)CC2)CC1 (stereo not shown) [TCMDC-140215]	29.32%
O=C(NCC1CCN(Cc2cccc(C(F)(F)F)c2)C1)c1cc(-c2cccc(C(F)(F)F)c2)cs1 (stereo not drawn) [TCMDC-134483]	53.9%
O=C(Nc1ccc2c(c1)CCC2)c1cccc(N2CCN(c3ccncc3)CC2)c1 [TCMDC-135125]	2.245%
COc1ccc(CCN(C)CCCN2CCC(NC(=O)c3cccc4c(=O)c5ccccc5sc34)CC2)cc1OC [TCMDC-131966]	103.2%
Cc1ccc(OCCCCON2C(N)=NC(N)=NC2(C)C)cc1C [TCMDC-131655]	1.03%
CC(C)CNCc1cccc(-c2cccc(CN(CCCN3CCN(C)CC3)C(=O)/C=C/c3ccccc3)c2)c1 [TCMDC-140541]	106.7%
Cn1cc(CN2CCCC(COC(c3ccc(F)cc3)c3ccc(F)cc3)C2)cn1 (stereo not drawn) [TCMDC-136043]	-3.69%
O=C(N[C@@H](Cc1ccccc1)C(=O)NC1CCCCC1)c1ccc(O)c(-c2ccc(Cl)c(Cl)c2)c1 [TCMDC-140824]	35.45%
O=C(Nc1ccc(F)c(Cl)c1)c1cc([N+](=O)[O-])cc2cn[nH]c12 [TCMDC-123694]	-9.121%
CC(C)NCc1ccc(-c2ccc(-c3nc4ccc(F)cc4[nH]3)cc2)cc1 [TCMDC-132740]	14.26%
COc1ccc(CNCc2ccccc2)cc1-c1ccc(OC)c(S(=O)(=O)NCCN2CCCC2)c1 [TCMDC-132250]	31.04%

SMILES	% Inhibition
N#Cc1cncc(-c2nc3c(N4CCN(c5cnccn5)CC4)cccc3n2CCNCc2ccccc2)c1 [TCMDC-133413]	-21.4%
Cc1cccc(Nc2nc(C)cc(N3CCCN(CC4CCCCC4)CC3)n2)c1 [TCMDC-137025]	-12.77%
C=CCN1C(=O)C(=Cc2cc(Br)ccc2O)SC1=Nc1ccccc1 [TCMDC-124119]	53.26%
COc1cc2ncnc(Nc3ccc4nc(-c5ccccc5)[nH]c4c3)c2cc1OC [TCMDC-137191]	-26.1%
COc1ccc2nc(-c3ccc(C(=O)NCCCN4CCN(c5cc(Cl)ccc5OC)CC4)cc3OC)[nH]c2c1 [TCMDC-140025]	-24.14%
NC(N)=NC(=O)Nc1cc(F)c(Cl)c(Cl)c1 [TCMDC-137462]	6.486%
Cc1nc(-c2ccc(C#N)cc2)sc1C(=O)NCCCCN1CCC(c2ccc3c(c2OCCO)CCCC3)CC1 [TCMDC-138879]	11.85%
CC(C)n1ncc2c(C(=O)N3CCCC4CCCCC43)cc(C3CC3)nc21 (stereo not shown) [TCMDC-125305]	-1.205%
CCc1cn2c3c(cc(C(=O)N[C@@H](Cc4cc(F)cc(F)c4)[C@H](O)CNC4CCCCC4)cc13)N(C)S(=O)(=O)CC2 [TCMDC-135672]	90.03%
CCOc1cc(C(C)C)ccc1C1CCN(CCCCNC(=O)c2ccc(NC(=O)c3ccc(Cl)cc3)cc2)CC1 [TCMDC-138385]	20.72%
O=C(Nc1ccc(N2CCN(Cc3ccccc3)CC2)cc1)c1cccs1 [TCMDC-124320]	-18.09%
COc1ccc2nccc([C@@H](O)CN3CCC(NC(=O)C(c4cc5ccccc5o4)N4CCN(C(c5ccccc5)c5ccccc5)CC4)CC3)c2c1 (stereo partly shown) [TCMDC-140990]	16.51%
NC(=NCc1ccc(O)cc1)Nc1nc(-c2ccc(OCCCn3ccnc3)cc2)cs1 [TCMDC-138936]	-10.17%
Clc1cc(Cl)c2cc(CNCCCNc3ccc4ccccc4n3)[nH]c2c1 [TCMDC-140495]	95.02%
CCCC(C)c1cnc2nc(N)nc(N)c2c1C (stereo not drawn) [TCMDC-137924]	4.639%
COc1cccc(O)c1CN1CCC2(CCCN(Cc3ccc(F)cc3)C2)C1 (stereo not drawn) [TCMDC-124635]	-20.8%
O=S(=O)(Nc1ccc(CCN2CCC(N3CCCCC3)CC2)cc1)c1ccc2ccccc2c1 [TCMDC-134079]	52.17%
CS(=O)(=O)NCCCNCc1ccc(-c2ccc(-c3nc4ccc(F)cc4[nH]3)s2)cc1 [TCMDC-133084]	18.31%
CCn1c(C(C)C)cc2c3c(N)nc(N)nc3ccc21 [TCMDC-137856]	56.38%
CC(C)N1CCN(C(CN2CCN(CCCOc3cccc(-c4ccccc4)c3)CC2)c2ccc(F)cc2)CC1 (stereo not shown) [TCMDC-135498]	62.15%
CCOc1cccc(C(=O)Nc2cccc(CN3CCCN(Cc4ccc(O)cc4)CC3)c2)c1 [TCMDC-141862]	17.88%
CC(=O)Nc1ccc(S(=O)(=O)Nc2ccc(Nc3nc(C)cc(N4CCCCC4)n3)cc2)cc1 [TCMDC-124950]	-6.943%

From publication PMC4552634, “A New Set of Chemical Starting Points with Plasmodium falciparum Transmission-Blocking Potential for Antimalarial Drug Discovery” (PLoS ONE, 2015)
